Results published in ChEMBL document CHEMBL1961873, “Compounds: GSK PKIS; Assays: Nanosyn kinase panel” (2012).

These compounds were tested against RAF proto-oncogene serine/threonine-protein kinase (Homo sapiens) (UniProt P04049). Details: at 0.1 µM.
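Further: values are mean CRAF kinase inhibition from profiling of the GSK Published Kinase Inhibitor Set.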

Sequence of RAF proto-oncogene serine/threonine-protein kinase (Homo sapiens) (P04049 whole entry): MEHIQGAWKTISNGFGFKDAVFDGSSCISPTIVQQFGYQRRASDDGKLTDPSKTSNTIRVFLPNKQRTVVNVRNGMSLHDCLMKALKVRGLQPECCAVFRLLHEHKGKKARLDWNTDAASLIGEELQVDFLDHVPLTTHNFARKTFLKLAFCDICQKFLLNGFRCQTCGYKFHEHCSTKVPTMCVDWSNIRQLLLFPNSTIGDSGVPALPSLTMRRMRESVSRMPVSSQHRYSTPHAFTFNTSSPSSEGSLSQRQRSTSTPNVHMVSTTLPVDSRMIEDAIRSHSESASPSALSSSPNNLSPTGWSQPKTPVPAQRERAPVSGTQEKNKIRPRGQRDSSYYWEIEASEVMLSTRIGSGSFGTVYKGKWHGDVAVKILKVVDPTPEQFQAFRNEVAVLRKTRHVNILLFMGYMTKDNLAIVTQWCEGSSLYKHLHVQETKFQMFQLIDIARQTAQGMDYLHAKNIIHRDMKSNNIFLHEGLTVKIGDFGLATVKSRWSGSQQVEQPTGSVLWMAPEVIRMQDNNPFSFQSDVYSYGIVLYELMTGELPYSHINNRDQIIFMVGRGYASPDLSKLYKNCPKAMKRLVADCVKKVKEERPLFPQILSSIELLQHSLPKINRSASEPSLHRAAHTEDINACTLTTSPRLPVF

SMILES	inhibition
COc1ccc(-c2cc3c(N)ncnc3o2)cc1	1.23%
COc1cccc(-n2ncc3c(N/N=C/c4ccc(F)cc4)ncnc32)c1	0.27%
Nc1ncc(-c2cccc(S(N)(=O)=O)c2)c2scc(-c3ccc(F)c(Cl)c3)c12	-0.36%
COc1cccc(-c2c[nH]c3c(N/N=C/c4ccncc4)ncnc23)c1	2.82%
CN(C)CCOc1ccc(-c2nc(-c3ccncc3)c(-c3ccc4c(c3)CC/C4=N\O)[nH]2)cc1	12.5%
Clc1ccc(-c2nn3ncccc3c2-c2ccnc(Nc3ccccc3)n2)cc1	-2.35%
CCN1CCC(CC(=O)Nc2n[nH]c3nnc(-c4cccc(F)c4F)cc23)CC1	10.2%
CCCN(CCS(C)(=O)=O)Cc1ccc(-c2ccc3ncnc(Nc4ccc(OCc5cccc(F)c5)c(Cl)c4)c3c2)o1	1.57%
NS(=O)(=O)c1ccc(Nc2ncc(-c3ccccc3)o2)cc1	-0.15%
Fc1cccc(COc2ccc(Nc3ncnc4sc(-c5ccco5)cc34)cc2Cl)c1	-0.33%
c1cc(-c2cnn3nc(N4CCOCC4)ccc23)nc(NC2CC2)n1	1.78%
Nc1nc(-c2cccc(Cl)c2)c(-c2ccc3ncccc3n2)s1	-1.17%
COc1ccc(-c2oc3ncnc(N)c3c2-c2ccc(NC(=O)Nc3cc(C(F)(F)F)ccc3F)cc2)cc1	2.02%
Cc1ccc(O)cc1Nc1ccnc2cc(-c3ccccn3)ccc12	-1.1%
Fc1ccc(-c2nn3ccccc3c2-c2ccncc2)cc1	-1.45%
Cc1ccc2c(-c3ccnc(Nc4ccccc4)n3)c(-c3ccc(F)cc3)nn2n1	-2.73%
COC(=O)c1sc(-n2cnc3cc(OC)c(OC)cc32)cc1OCc1ccccc1C(F)(F)F	3.34%
